Measured values reported in PubChem BioAssay AID1159580 (chemical genetic matrix, 2015).
Screen size: about 5,500 compounds; about 2,000 (36%) were called active. Inconclusive results (about 18%) are left out. Cut-off read from the data, not from the text of the source: active = normalized growth mostly below about 0.91 (no sharp cut-off); inconclusive = no clear call, values can overlap the other calls; inactive = mostly above about 0.92. The list shows a part of the results.

Test: chemical genetic growth profiling, strain panel (AID 1159580);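 note: tested at 20 µM; growth read once vehicle control cultures reached saturation at 30 °C; 1 = growth at the plate median or of vehicle wells; lower values mean less growth of the strain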
Details: growth OD

Measured: normalized growth

CC(=O)CCCCn1c(=O)c2c(ncn2C)n(C)c1=O
inactive: S. cerevisiae deletion strains, locus YJR066W, strain TOR1, hits give low values 0.958 | S. cerevisiae deletion strains, locus YJR075W, strain HOC1, hits give low values 1.01 | S. cerevisiae deletion strains, locus YKL009W, strain mrt4, hits give low values 0.994 | S. cerevisiae deletion strains, locus YKL068W, hits give low values 0.997 | S. cerevisiae deletion strains, locus YKL085W, strain MDH1 (second series), hits give low values 1 | S. cerevisiae deletion strains, locus YKL085W, strain MDH1, hits give low values 1 | S. cerevisiae deletion strains, locus YKL160W, strain elf1, hits give low values 1.02 | S. cerevisiae deletion strains, locus YKL190W, strain CNB1, hits give low values 1.02 | S. cerevisiae deletion strains, locus YKR001C, strain vps1, hits give low values 1.02 | S. cerevisiae deletion strains, locus YKR026C, strain gcn3, hits give low values 1.01 | S. cerevisiae deletion strains, locus YKR091W, strain srl3, hits give low values 1.01 | S. cerevisiae deletion strains, locus YLL001W, strain dnm1, hits give low values 1.01 | S. cerevisiae deletion strains, locus YLL026W, hits give low values 1.01 | S. cerevisiae deletion strains, locus YLL041C, strain sdh2, hits give low values 1.01 | S. cerevisiae deletion strains, locus YLR027C, strain aat2, hits give low values 1 | S. cerevisiae deletion strains, locus YLR039C, strain RIC1, hits give low values 1.03 | S. cerevisiae deletion strains, locus YLR058C, strain SHM2, hits give low values 1.02 | S. cerevisiae deletion strains, locus YLR102C, strain apc9, hits give low values 0.997 | S. cerevisiae deletion strains, locus YLR113W, strain HOG1, hits give low values 1 | S. cerevisiae deletion strains, locus YLR221C, strain rsa3, hits give low values 1.02 | S. cerevisiae deletion strains, locus YLR258W, strain gsy2, hits give low values 1.01 | S. cerevisiae deletion strains, locus YLR262C, strain YPT6 (second series), hits give low values 1.01 | S. cerevisiae deletion strains, locus YLR262C, strain YPT6, hits give low values 1.09 | S. cerevisiae deletion strains, locus YLR268W, strain sec22, hits give low values 1.01 | S. cerevisiae deletion strains, locus YLR320W, strain mms22, hits give low values 1.03 | S. cerevisiae deletion strains, locus YLR330W, strain CHS5, hits give low values 1.01 | S. cerevisiae deletion strains, locus YLR342W, strain FKS1 (second series), hits give low values 0.979 | S. cerevisiae deletion strains, locus YLR342W, strain FKS1, hits give low values 1.01 | S. cerevisiae deletion strains, locus YLR357W, strain rsc2, hits give low values 1.07 | S. cerevisiae deletion strains, locus YLR370C, strain arc18, hits give low values 1.02 | S. cerevisiae deletion strains, locus YLR371W, strain rom2, hits give low values 0.993 | S. cerevisiae deletion strains, locus YLR384C, strain iki3, hits give low values 1.02 | S. cerevisiae deletion strains, locus YLR418C, strain cdc73, hits give low values 0.982 | S. cerevisiae deletion strains, locus YML016C, strain PPZ1, hits give low values 1.02 | S. cerevisiae deletion strains, locus YML032C, strain rad52, hits give low values 0.997 | S. cerevisiae deletion strains, locus YML120C, strain ndi1, hits give low values 1.02 | S. cerevisiae deletion strains, locus YML124C, strain tub3, hits give low values 0.996 | S. cerevisiae deletion strains, locus YMR058W, strain fet3, hits give low values 1.02 | S. cerevisiae deletion strains, locus YMR078C, strain ctf18, hits give low values 0.996 | S. cerevisiae deletion strains, locus YMR125W, strain sto1, hits give low values 1.02 | S. cerevisiae deletion strains, locus YMR129W, hits give low values 1.01 | S. cerevisiae deletion strains, locus YMR205C, strain PFK2, hits give low values 1.04 | S. cerevisiae deletion strains, locus YMR223W, strain ubp8, hits give low values 0.975 | S. cerevisiae deletion strains, locus YMR231W, strain pep5, hits give low values 1.02 | S. cerevisiae deletion strains, locus YMR307W, strain GAS1, hits give low values 0.995 | S. cerevisiae deletion strains, locus YNL067W, strain RPL9B, hits give low values 1.04 | S. cerevisiae deletion strains, locus YNL071W, strain lat1, hits give low values 1.01 | S. cerevisiae deletion strains, locus YNL128W, strain TEP1, hits give low values 0.998 | S. cerevisiae deletion strains, locus YNL175C, strain NOP13, hits give low values 1.02 | S. cerevisiae deletion strains, locus YNL183C, strain NPR1, hits give low values 0.924 | S. cerevisiae deletion strains, locus YNL197C, strain WHI3, hits give low values 1.01 | S. cerevisiae deletion strains, locus YNL209W, strain ssb2, hits give low values 1.01 | S. cerevisiae deletion strains, locus YNL224C, strain SQS1, hits give low values 1 | S. cerevisiae deletion strains, locus YNL233W, strain BNI4, hits give low values 1.02 | S. cerevisiae deletion strains, locus YNL248C, strain rpa49, hits give low values 1.01 | S. cerevisiae deletion strains, locus YNL250W, strain rad50, hits give low values 1.02 | S. cerevisiae deletion strains, locus YNL271C, strain bni1, hits give low values 1 | S. cerevisiae deletion strains, locus YNL298W, strain CLA4, hits give low values 1 | S. cerevisiae deletion strains, locus YNL307C, strain MCK1, hits give low values 0.99 | S. cerevisiae deletion strains, locus YNL322C, strain KRE1 (second series), hits give low values 1.02 | S. cerevisiae deletion strains, locus YNL322C, strain KRE1, hits give low values 1.01 | S. cerevisiae deletion strains, locus YNR049C, strain mso1, hits give low values 1.01 | S. cerevisiae deletion strains, locus YNR052C, strain pop2, hits give low values 1.01 | S. cerevisiae deletion strains, locus YOL006C, strain TOP1, hits give low values 1.08 | S. cerevisiae deletion strains, locus YOL012C, strain htz1 1.51 | S. cerevisiae deletion strains, locus YOL147C, strain pex11, hits give low values 1 | S. cerevisiae deletion strains, locus YOR001W, strain rrp6, hits give low values 1.04 | S. cerevisiae deletion strains, locus YOR061W, strain CKA2, hits give low values 1.02 | S. cerevisiae deletion strains, locus YOR069W, strain VPS5, hits give low values 1.01 | S. cerevisiae deletion strains, locus YOR070C, strain gyp1, hits give low values 1.01 | S. cerevisiae deletion strains, locus YOR080W, strain dia2, hits give low values 1.02 | S. cerevisiae deletion strains, locus YOR083W, strain WHI5 (second series), hits give low values 1.05 | S. cerevisiae deletion strains, locus YOR083W, strain WHI5, hits give low values 1 | S. cerevisiae deletion strains, locus YOR106W, strain vam3, hits give low values 1.02 | S. cerevisiae deletion strains, locus YOR136W, strain idh2, hits give low values 0.996 | S. cerevisiae deletion strains, locus YOR144C, strain elg1, hits give low values 0.99 | S. cerevisiae deletion strains, locus YOR184W, strain ser1, hits give low values 0.999 | S. cerevisiae deletion strains, locus YOR231W, strain MKK1, hits give low values 0.977 | S. cerevisiae deletion strains, locus YOR265W, strain rbl2, hits give low values 1.01 | S. cerevisiae deletion strains, locus YOR270C, strain vph1, hits give low values 1.04 | S. cerevisiae deletion strains, locus YOR290C, strain snf2, hits give low values 1 | S. cerevisiae deletion strains, locus YOR316C, strain cot1, hits give low values 0.999 | S. cerevisiae deletion strains, locus YPL051W, strain arl3, hits give low values 1.01 | S. cerevisiae deletion strains, locus YPL055C, strain LGE1, hits give low values 1.04 | S. cerevisiae deletion strains, locus YPL078C, strain atp4, hits give low values 1.01 | S. cerevisiae deletion strains, locus YPL106C, strain sse1, hits give low values 1.03 | S. cerevisiae deletion strains, locus YPL240C, strain hsp82, hits give low values 1.01 | S. cerevisiae deletion strains, locus YPL241C, strain CIN2, hits give low values 1.01 | S. cerevisiae deletion strains, locus YPL256C, strain CLN2, hits give low values 0.958 | S. cerevisiae deletion strains, locus YPR119W, strain clb2, hits give low values 0.993 | S. cerevisiae deletion strains, locus YPR141C, strain kar3, hits give low values 0.991 | S. cerevisiae deletion strains, locus YPR163C, strain tif3, hits give low values 1 | S. cerevisiae deletion strains, locus YPR167C, strain met16, hits give low values 0.997 | S. cerevisiae deletion strains, strain wtn01, hits give low values 1 | S. cerevisiae strains, strain wild type, hits give low values 1.02
